In PubChem BioAssay AID1345083 (National Center for Advancing Translational Sciences (NCATS), 2018):
Out of some 94,000 compounds screened, about 6,200 (6.6%) were called active. Not shown: some 31% with an inconclusive outcome. The list comes from a sample in which actives are over-represented; it also holds similar structures and randomly drawn compounds. Unmarked numbers belong to inactive results. The call rests on the fitted dose curve; in most records, active means well fitted inhibition curve with a large enough effect; inconclusive means small, poorly fitted or top-dose-only effect; inactive means flat fitted curve, though single readings scatter.

experiment: Cytotoxic Profiling in HEK 293 Cell Line of Diverse Libraries Using Quantitative High-Throughput Screening; settings: HEK 293 viability, ATP luminescence (CellTiter-Glo), 48-72 h; series mostly up to 115 µM; activity change, negative = cytotoxicity: at the top concentration; further: nearly all actives have a fitted effect of over 60% in size
How it was run: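 HEK 293 seeded at 250 cells/well receive compound via pintool. After 48 or 72 hr at 37 degree Celsius, 5% CO2 and 95% humidity, CellTiter-Glo is dispensed and luminescence read following 10 min at room temperature.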
On the % scale 0 is the no-effect control and ±100 the full control effect; potency means the concentration at half of the fitted maximal effect.

Structure (SMILES)	activity change, negative = cytotoxicity	Potency	outcome
O=C(CCCc1ccccc1)Nc1ccc(-c2nnc3n2CCCC3)cc1	-2.04%	–	–
CN(C)C[C@@H]1CN(C)C[C@H]1NC(=O)c1ccnnc1	-2.4%	–	–
O=C(c1nc(-c2cccnc2)c2cnccn12)N1CCN(c2ncccn2)CC1	-2.6%	–	–
O=C(NCC(=O)N1CCC(c2ccccc2)CC1)c1ccc(-c2cccc(C(F)(F)F)c2)cc1	-41.8%	–	–
COCCC(=O)N1CCC2(CCC2NC(=O)COC)CC1 (configuration not stated)	-14.6%	–	–
O=C(C1CCCC1)N1Cc2ccccc2CC2(CCCCN2CC2CCNCC2)C1 (configuration not stated)	–	25.1 µM (active)	–
O=C(CCC1CCCC1)N1CCN2CCS(=O)(=O)N(C3CC3)C(=O)C2C1 (configuration not stated)	-7.58%	–	–
COCC(=O)N(C1CCOCC1)C1CCN(C(=O)c2cccc(OC)c2)CC1	-3.91%	–	–
O=C(CN1CCCC1=O)NC1CCCc2nc(-c3ccccc3)ncc21 (configuration not stated)	7.55%	–	–
COc1ccc(-c2ccc(C(=O)N3CCN(C(=O)c4ccccc4OC)CC3)cc2)nn1	0.833%	–	–
O=C(c1ccccc1F)N1CCC2(CC1)N(c1ccccc1)C(=O)CS2(=O)=O	1.12%	–	–
CC(C)NC(=O)C1CCc2nnc(CNC(=O)c3ccc(Cl)cc3Cl)n21 (configuration not stated)	-16.9%	–	–
O=C1c2c(nc(COc3ccccc3)n2Cc2ccccc2)NCCN1Cc1cccc(Cl)c1	–	31.6 µM (active)	–
N#Cc1ccc(CN2CCCC3(COc4ccccc4[S+](=O)([O-])N3)C2)cc1 (configuration not stated)	-25.4%	–	–
CNC(=O)c1cc(C2CC2)nc2onc(C3CCCN(C(=O)C4CC4)C3)c12 (configuration not stated)	-20.2%	–	–
COc1cc(OC)cc(C(=O)N2CCCC(n3cc(-c4nc(C(C)C)no4)nn3)C2)c1 (configuration not stated)	-23.9%	–	–
O=C(NCc1ccccc1Cl)c1cn2cc(-c3ccc(C(F)(F)F)cc3)sc2n1	-12.3%	–	–
COc1ccccc1N1CCCc2ncc(C(=O)N3CCCC[C@@H]3c3ccccc3)cc21	–	89.1 µM (active)	–
COc1ccccc1C(=O)NCC1Cn2cccc2C(=O)N1Cc1cccnc1 (configuration not stated)	-6.07%	–	–
c1ccc(-n2cnnc2CC2CCN(Cc3ccc(-c4ccn[nH]4)o3)CC2)cc1	3.74%	–	–
CCc1nc(-c2c3n(c(=O)n(CC(=O)Nc4ccc(C)cc4)c2=O)CCCCC3)no1	3.58%	–	–
Cc1ccccc1CN1CCCn2nc(C)c(-c3cccnc3N3CCOCC3)c21	–	70.8 µM (active)	–
COc1ccc(CN2C[C@H](O)C[C@H]2c2nc(-c3ccc4c(c3)OCO4)no2)c(OC)c1OC	-15.4%	–	–
O=C1CCN(C(=O)C2CCN(S(=O)(=O)Cc3ccccc3)CC2)CCCCCCN1	-1.97%	–	–
COc1ccccc1CN1CCc2nc(C3CC3)nc(-c3ccc(O)cc3)c2CC1	–	44.7 µM (active)	–

Structure (SMILES)	activity change, negative = cytotoxicity	Potency	outcome
CC(=O)N1Cc2ccccc2CC2(CCN(Cc3cccnc3)CC2)C1	-5.64%	–	–
Cc1ccc(N2CC(c3noc(-c4cc(Cl)ccc4F)n3)CC2=O)cc1 (configuration not stated)	-2.57%	–	–
CN1Cc2ncnc(N3CCCCC3)c2CN(c2ccccc2)C1=O	-7.24% [at 172 µM]	–	–
Cn1nccc1CN1CCC(N2Cc3ccccc3C2=O)CC1	2.3%	–	–
NC(=O)[C@@H](Cc1ccccc1)NC(=O)[C@@]1(O)C[C@@H](O)[C@H](O)[C@@H](NC(=O)Nc2ccc(OC(F)(F)F)cc2)C1	0.41%	–	–
CC(=O)Nc1ccc(CN2CCn3c(nnc3-c3ccccc3)C2)cc1	-4.01%	–	–
C[C@H]1[C@@H]2[C@H]3OC(=O)[C@@H](C)[C@@H]3CC[C@@]2(C)CC[C@@H]1NC(=O)Cc1ccccc1	–	100 µM (active)	–
O=C1NCc2ccccc2CC12CCCN(Cc1ccc(F)cc1O)C2 (configuration not stated)	-29.2%	–	–
COCC(=O)NC1CCC12CCN(C(=O)CCCc1ccccc1)CC2 (configuration not stated)	1.14%	–	–
O=C(Cc1cccc(F)c1)N1CCCC(Cc2nncn2-c2ccccc2)C1 (configuration not stated)	-7.97%	–	–
CCOc1ccccc1CN1CCC2(CCN(C(=O)c3cccc(Cl)c3)CC2)Oc2ccccc21	-12.9%	–	–
CC1=NOC2(CCN(Cc3ccncc3)CC2)C1	–	–	inactive [at 172 µM]
CC(C)CCN(C1CCOCC1)C1CCN(Cc2cccnc2)CC1	-1.9%	–	–
O=c1[nH]c(-c2ccncc2)nc2c1CCN(S(=O)(=O)N1CCCC1)C2	-1.44%	–	–
Cc1ccc(Cl)cc1NC(=O)N1C[C@@H](F)C[C@H]1C(=O)N1CCCCC1	0.438%	–	–
C#CCNC(=O)C1CN(c2ccc(OC)cc2)C(=O)N1 (configuration not stated)	-25.2% [at 172 µM]	–	–
CNC(=O)c1cc(C)nc2onc(C3CCCN3C(=O)C3CCCC3)c12 (configuration not stated)	-7.89%	–	–
CC1=C[C@@H](CNC2CC2)[C@H](C(C)C)C[C@H]1Cc1nnc(-c2ccc(C)cc2)o1	–	50.1 µM (active)	–
COc1ccc(C(=O)N[C@@H]2CCC[C@@H]2C(=O)NCc2cccc(OC)c2)cc1	-0.388%	–	–
CCc1cccc(NC(=O)N2[C@@H]3CC[C@H]2CC(NC(=O)c2ccc(F)cc2)C3)c1 (some centres not stated)	–	39.8 µM (active)	–
CCN(Cc1ccccc1)C(=O)CC1CCCN(c2cnn(CCOC)c(=O)c2)C1 (configuration not stated)	-1.1%	–	–
CN(Cc1ccccc1)Cc1ccc(F)cc1	3.55% [at 230 µM]	–	–
CC(C)C(=O)N1CC(n2cc(COc3ccc(F)cc3)nn2)C1	3.3%	–	–
COC[C@@H]1CN(C(=O)c2ccc3ncccc3c2)C[C@H]1c1nc(C)no1	-0.388%	–	–
Cc1ccc(-c2noc([C@@H]3Cc4nc[nH]c4CN3Cc3cccc(C#N)c3)n2)cc1	–	89.1 µM (active)	–

Structure (SMILES)	activity change, negative = cytotoxicity	Potency	outcome
O=C(c1ccccc1F)N1CCC(c2nn(-c3ccc(F)cc3)c(=O)[nH]2)CC1	-24.9%	–	–
Cc1cc2nc3n(c(=O)c2n1CC(=O)Nc1ccc(Br)cc1)CCCC3	-11.8%	–	–
O=C(c1ccc(CO)o1)N1CCC2(CC1)[C@H](O)C[C@@H]2OCCO	-5.07%	–	–
c1c[nH]c(CNC[C@H]2Cn3ccnc3CO2)n1	-7.47% [at 230 µM]	–	–
Cc1ccc(C(=O)N2CCC(CCC(=O)N3CCc4ccccc4C3)CC2)cc1	–	44.7 µM (active)	–
COCCn1c(C)cc(C(=O)N2CCCC(c3[nH]ccc3C(N)=O)C2)c1C (configuration not stated)	-7.44%	–	–
CCN1CC2(CCN(C(=O)c3cccc(N4CCOCC4)c3)CC2)OC1=O	-5.91%	–	–
COc1cccc(C(=O)N2CCN(c3nccc(Nc4ccccc4OC)n3)CC2)c1	-63.1%	–	–
CCN1CC2(CCN(C(=O)[C@H]3Cc4ccccc4CN3)CC2)CC1=O	-15%	–	–
O=C(NCC1CCOCC1)c1ccc2[nH]ccc2c1	–	–	inactive
CC(=O)N1CCC(Cc2ccc(C(=O)NC3CC3)cc2)CC1	-1.11%	–	–
CC(=O)NCCC(=O)N1Cc2ccccc2CC2(CCCCN2CC2CCNC2)C1 (configuration not stated)	-3.49%	–	–
O=C(NC[C@H]1O[C@@H](CO)[C@@H](O)[C@H]1N1CCN(c2ccccc2)CC1)c1ccccc1Cl	-0.559%	–	–
CCCNC(=O)N(C1CCOCC1)C1CCN(C(=O)c2ccc(F)c(F)c2)CC1	12.2%	–	–
CC(C)(C)CC(=O)Nc1ccc2c(N3CCOCC3)ncnc2c1	-29.9%	–	–
CC(C)N1Cc2cc(C(=O)O)sc2C1	10.9%	–	–
CC(C)Cc1ccc(CN2CCC3(CC2)Cc2ccccc2CNC3=O)cc1	–	22.4 µM (active)	–
CCOc1ccc(CC(=O)N2C[C@@H](N)C[C@H]2C(=O)NC(C)C)cc1	-7.1%	–	–
COCC(=O)NC[C@@H]1C=C(C)[C@H](CC(=O)Nc2ccccn2)C[C@H]1C(C)C	-20.1% [at 172 µM]	–	–
COC(=O)N1CCN2C[C@@H](C(N)=O)[C@H](c3ccccc3)[C@H]2C1	-27.2%	–	–
CN(CCc1ccccn1)[C@@H]1[C@H](O)[C@H](CO)O[C@@H]1CNC1CCOCC1	-6.2%	–	–
O=C(NCC1CCNCC1)c1ccc(C2CCNC2)cc1 (configuration not stated)	-14.4%	–	–
Cn1nnc(-c2ccc(C(=O)N[C@H]3C[C@@H]4OCC[C@H]34)cc2)n1	-8.99%	–	–
Cc1nn(CCO)cc1-c1c(-c2ccccc2)ncn1CC(=O)O	-9.19%	–	–
COc1ccc(CCC(=O)N2CCCC(n3c(C)cnc3C3CCOCC3)C2)cc1 (configuration not stated)	-23.1%	–	–

Structure (SMILES)	activity change, negative = cytotoxicity	Potency	outcome
COc1ccc(CNC(=O)N2CC3CN(C)CC(C2)O3)cc1	–	inactive	–
CN1C[C@@H](NC(=O)c2ccc(C#N)cc2)C[C@H]1c1nc(-c2ccc(OC(F)(F)F)cc2)no1	–	22.4 µM (active)	–
O=C(NCc1cccc(C(F)(F)F)c1)c1nn(CCOc2ccccc2)c2c1CNCC2	–	28.2 µM (active)	–
CCC(C)NC(=O)N1CCC(CCOC)(NS(C)(=O)=O)CC1 (configuration not stated)	-7.52%	–	–
CNC(=O)[C@@H](Cc1ccccc1)N1CCC[C@H]1C(=O)NCC1CC1	-15% [at 172 µM]	–	–
CC1(C(=O)N2CCc3ccccc3C2)CCOCC1	–	–	inactive [at 230 µM]
O=C1CCC2(CCCN(C(=O)c3ccc(F)cc3)C2)CN1CCc1cnc[nH]1 (configuration not stated)	–	–	inactive
O=C(c1ccc2c(c1)N(C(=O)c1ccccc1)CC2)N1CCN(c2ccc(Cl)cc2)CC1	–	31.6 µM (active)	–
CSc1cccc(NC(=O)N[C@H]2C[C@@H](C(=O)N[C@@H](CCCNC(=O)CC(C)(C)C)C(N)=O)N(C(=O)CC(C)(C)C)C2)c1	-17.2%	–	–
COc1cc(OC)c(NC(=O)N2CCCC2c2nncn2C2CCCC2)cc1Cl (configuration not stated)	-4.17%	–	–
Fc1ccc(CN2CCOC[C@H]2c2ncc(-c3cccnc3)[nH]2)cc1	-1.71% [at 172 µM]	–	–
O=C1CCN(C(=O)C2CCN(C(=O)CCCc3ccccc3)CC2)CCCCCCN1	-9.4%	–	–
COc1ccc(-c2nc(C(C)C)nc3c2CCN([S+](=O)([O-])c2cccc(C(F)(F)F)c2)CC3)cc1	–	39.8 µM (active)	–
CN1C(=O)CCC2(CNC(=O)C3CCC3)CCC=C12 (configuration not stated)	-10.2%	–	–
Cc1noc(C)c1[S+](=O)([O-])N(C)Cc1cccn1C	2.89% [at 172 µM]	–	–
COc1ccc(Nc2ccnc(N3CCCC(C(=O)NCc4ccc(C(F)(F)F)cc4)C3)n2)cc1 (configuration not stated)	–	20 µM (active)	–
CN(C)c1ccc(CNCC2(COc3ccc(S(C)(=O)=O)cc3)C[C@@H](O)[C@@H](O)C2)cc1 (some centres not stated)	-21%	–	–
CCNC(=O)N1C[C@@H]2OCC(=O)N(Cc3ccc(F)cc3)[C@@H]2C1	-7.12% [at 172 µM]	–	–
COc1ccc(-c2cc(N3CCN(C(=O)c4ccncc4)CC3)n[nH]2)cc1	-19.5%	–	–
CN(CCc1noc(C2CN(S(=O)(=O)c3ccccc3)C2)n1)C(=O)c1ccncc1	-17.8%	–	–
COc1ccc(C2Cn3nnc(C(=O)N4CCC(C(=O)NCc5ccc(C)cc5)CC4)c3CO2)cc1 (configuration not stated)	-5.15%	–	–
Cc1ncccc1C(=O)N1CCC2(CC1)CC(CO)N(C(=O)c1ccccc1)C2 (configuration not stated)	-21.8%	–	–
